Reference: PubChem BioAssay (NCI)
Compounds without any hit were thinned out: in the full panel of roughly 83,000, 20% have a hit.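 Single-dose data. Exposure time 48 hours. Values below 10 considered active.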 Calls of active or inactive are those of the source.

Legend:
Experiment in all cases: NCI-60 one-dose screen, 48 h (100 = growth as untreated, 0 = no growth, -100 = all killed)
Details in all cases: 10 µM unless noted
SK-MEL-2 melanoma = tested on: SK-MEL-2 melanoma
EKVX NSCLC = tested on: EKVX NSCLC
SN12C renal = tested on: SN12C renal
UO-31 renal = tested on: UO-31 renal
TK-10 renal = tested on: TK-10 renal
ACHN renal = tested on: ACHN renal
CAKI-1 renal = tested on: CAKI-1 renal
A498 renal = tested on: A498 renal
CCRF-CEM leukemia = tested on: CCRF-CEM leukemia
MOLT-4 leukemia = tested on: MOLT-4 leukemia
SR leukemia = tested on: SR leukemia
RPMI-8226 leukemia = tested on: RPMI-8226 leukemia
OVCAR-8 ovarian = tested on: OVCAR-8 ovarian
OVCAR-5 ovarian = tested on: OVCAR-5 ovarian
OVCAR-4 ovarian = tested on: OVCAR-4 ovarian
SK-OV-3 ovarian = tested on: SK-OV-3 ovarian
IGROV1 ovarian = tested on: IGROV1 ovarian
OVCAR-3 ovarian = tested on: OVCAR-3 ovarian
HS 578T breast = tested on: HS 578T breast
NCI/ADR-RES ovarian = tested on: NCI/ADR-RES ovarian

Measured: growth

CC(=O)O[C@@H]1CCN2C(=O)N(C)c3ccccc3[C@@H]2C1
inactive: SK-MEL-2 melanoma 102% | EKVX NSCLC 114% | SN12C renal 98.9% | UO-31 renal 94.5% | TK-10 renal 99.6% | ACHN renal 98.6% | CAKI-1 renal 95.3% | A498 renal 114% | CCRF-CEM leukemia 105% | MOLT-4 leukemia 99.6% | SR leukemia 93.3% | RPMI-8226 leukemia 104% | OVCAR-8 ovarian 109% | OVCAR-5 ovarian 96.5% | OVCAR-4 ovarian 107% | SK-OV-3 ovarian 101% | IGROV1 ovarian 105% | OVCAR-3 ovarian 122% | HS 578T breast 116% | NCI/ADR-RES ovarian 104%

COc1cc(/C=C/c2cc(/C=C/c3ccc(O)c(OC)c3)n(-c3ccccc3)c(=O)n2)ccc1O
inactive: SK-MEL-2 melanoma 79.5% | EKVX NSCLC 71.4% | SN12C renal 71.4% | UO-31 renal 58.6% | TK-10 renal 113% | ACHN renal 81.1% | CAKI-1 renal 83.7% | A498 renal 108% | CCRF-CEM leukemia 28.5% | MOLT-4 leukemia 31.5% | SR leukemia 30.7% | RPMI-8226 leukemia 50.7% | OVCAR-8 ovarian 79.1% | OVCAR-5 ovarian 113% | OVCAR-4 ovarian 61.3% | SK-OV-3 ovarian 90.7% | IGROV1 ovarian 87% | OVCAR-3 ovarian 72.3% | HS 578T breast 69.6% | NCI/ADR-RES ovarian 97.7%

O=S(=O)(NCCNc1cc(-c2cn(-c3ccccc3)nc2-c2cccc(O)c2)ccn1)c1ccc(Br)cc1
active: CCRF-CEM leukemia 9.77% | MOLT-4 leukemia 8.59% | SR leukemia 5.3%
inactive: SK-MEL-2 melanoma 20.7% | EKVX NSCLC 34.9% | SN12C renal 34.4% | UO-31 renal 19.8% | TK-10 renal 46.1% | ACHN renal 23.7% | CAKI-1 renal 43.2% | A498 renal 53.7% | RPMI-8226 leukemia 13% | OVCAR-8 ovarian 25% | OVCAR-5 ovarian 50% | OVCAR-4 ovarian 40.7% | SK-OV-3 ovarian 45.8% | IGROV1 ovarian 49.6% | OVCAR-3 ovarian 34.7% | HS 578T breast 24.8% | NCI/ADR-RES ovarian 25.5%

COc1cc2nc(Cl)nc(Nc3cccc(C(=O)/C=C/c4ccc(F)cc4)c3)c2cc1OC
active: RPMI-8226 leukemia -18.1%
inactive: SK-MEL-2 melanoma 93.9% | EKVX NSCLC 71.1% | SN12C renal 51.6% | UO-31 renal 53.9% | TK-10 renal 155% | ACHN renal 20% | CAKI-1 renal 56.5% | A498 renal 86.5% | CCRF-CEM leukemia 15.5% | MOLT-4 leukemia 35.7% | SR leukemia 12.2% | OVCAR-8 ovarian 67.3% | OVCAR-5 ovarian 68.2% | OVCAR-4 ovarian 64.9% | SK-OV-3 ovarian 106% | IGROV1 ovarian 51% | OVCAR-3 ovarian 43.4% | HS 578T breast 101% | NCI/ADR-RES ovarian 51.6%

C=C(C)[C@@H]1CC[C@]2(C(=O)OC)CC[C@]3(C)[C@H](CC[C@@H]4[C@@](C)(CC/C(N)=N/O)[C@H](C(=C)C)CC[C@]43C)[C@@H]12
inactive: SK-MEL-2 melanoma 97.9% | EKVX NSCLC 97% | SN12C renal 97.2% | UO-31 renal 93% | TK-10 renal 105% | ACHN renal 101% | CAKI-1 renal 77.7% | A498 renal 95.1% | CCRF-CEM leukemia 107% | MOLT-4 leukemia 92.4% | SR leukemia 69.2% | RPMI-8226 leukemia 93% | OVCAR-8 ovarian 102% | OVCAR-5 ovarian 105% | OVCAR-4 ovarian 92.1% | SK-OV-3 ovarian 115% | IGROV1 ovarian 107% | OVCAR-3 ovarian 103% | HS 578T breast 93.9% | NCI/ADR-RES ovarian 101%

CN(C)CCCC1(c2ccc(F)cc2)OCc2cc(-c3ccc(C(F)(F)F)nc3)ccc21 (stereo not given)
inactive: SK-MEL-2 melanoma 94.2% | EKVX NSCLC 76.1% | SN12C renal 75.1% | UO-31 renal 55.5% | TK-10 renal 82.4% | ACHN renal 83.1% | CAKI-1 renal 55.4% | A498 renal 89.8% | CCRF-CEM leukemia 69.1% | MOLT-4 leukemia 53.6% | SR leukemia 11.9% | RPMI-8226 leukemia 69.2% | OVCAR-8 ovarian 83.6% | OVCAR-5 ovarian 85.5% | OVCAR-4 ovarian 66.4% | SK-OV-3 ovarian 80.3% | IGROV1 ovarian 66.5% | OVCAR-3 ovarian 84.6% | HS 578T breast 61.9% | NCI/ADR-RES ovarian 84.1%

CC1(C)[C@@H](O)CC[C@]2(C)[C@H]3CC[C@@H]4[C@H]5[C@H](C(=O)/C=C/c6ccc(C(F)(F)F)cc6)CC[C@]5(CO)CC[C@@]4(C)[C@]3(C)CC[C@@H]12
inactive: SK-MEL-2 melanoma 83.7% | EKVX NSCLC 71.2% | SN12C renal 58.8% | UO-31 renal 46.7% | TK-10 renal 105% | ACHN renal 25.9% | CAKI-1 renal 47.4% | CCRF-CEM leukemia 28.4% | MOLT-4 leukemia 14% | SR leukemia 17.8% | RPMI-8226 leukemia 28.2% | OVCAR-8 ovarian 55.7% | OVCAR-5 ovarian 109% | OVCAR-4 ovarian 38.4% | SK-OV-3 ovarian 98.6% | IGROV1 ovarian 61.5% | OVCAR-3 ovarian 51.8% | HS 578T breast 59.6% | NCI/ADR-RES ovarian 70.5%
active: A498 renal -1.48%

Cn1c(=O)c2c(nc(Br)n2CC(=O)Nc2ccc(F)cc2)n(C)c1=O
inactive: SK-MEL-2 melanoma 99.1% | EKVX NSCLC 102% | SN12C renal 109% | UO-31 renal 80.9% | TK-10 renal 115% | ACHN renal 104% | CAKI-1 renal 95.9% | A498 renal 117% | CCRF-CEM leukemia 90.1% | MOLT-4 leukemia 91.9% | SR leukemia 89.2% | RPMI-8226 leukemia 79.1% | OVCAR-8 ovarian 103% | OVCAR-5 ovarian 103% | OVCAR-4 ovarian 120% | SK-OV-3 ovarian 102% | IGROV1 ovarian 107% | OVCAR-3 ovarian 114% | HS 578T breast 100% | NCI/ADR-RES ovarian 102%

N#CCCCCCn1c2ccccc2c2c3[nH]c(=O)[nH]c(=O)c3c3c4ccccc4n(CCCCCC#N)c3c21
inactive: SK-MEL-2 melanoma 78.5% | EKVX NSCLC 80.7% | SN12C renal 26.2% | UO-31 renal 61.1% | TK-10 renal 65.6% | ACHN renal 54% | CAKI-1 renal 93.2% | A498 renal 54.5% | CCRF-CEM leukemia 74.5% | MOLT-4 leukemia 69.5% | SR leukemia 20.3% | RPMI-8226 leukemia 53.4% | OVCAR-8 ovarian 27.4% | OVCAR-5 ovarian 92.4% | OVCAR-4 ovarian 58.7% | SK-OV-3 ovarian 72.7% | IGROV1 ovarian 22.4% | OVCAR-3 ovarian 49.2% | HS 578T breast 51.6% | NCI/ADR-RES ovarian 89.4%

O=S(=O)(NCCNc1cc(-c2cn(-c3ccccc3)nc2-c2cccc(O)c2)ccn1)c1ccccc1
inactive: SK-MEL-2 melanoma 66.3% | EKVX NSCLC 73.1% | SN12C renal 63.4% | UO-31 renal 37.4% | TK-10 renal 67.1% | ACHN renal 57.8% | CAKI-1 renal 60.8% | A498 renal 70.5% | CCRF-CEM leukemia 27.6% | MOLT-4 leukemia 25.1% | SR leukemia 11.7% | RPMI-8226 leukemia 32.7% | OVCAR-8 ovarian 49.8% | OVCAR-5 ovarian 92.1% | OVCAR-4 ovarian 56.3% | SK-OV-3 ovarian 69.5% | IGROV1 ovarian 57.1% | OVCAR-3 ovarian 63.3% | HS 578T breast 45.2% | NCI/ADR-RES ovarian 43.9%

Cc1ccncc1C(=O)O
inactive: SK-MEL-2 melanoma 121% | EKVX NSCLC 97.5% | SN12C renal 94.6% | UO-31 renal 88.7% | TK-10 renal 123% | ACHN renal 97.2% | CAKI-1 renal 95.9% | A498 renal 89% | CCRF-CEM leukemia 140% | MOLT-4 leukemia 122% | SR leukemia 120% | RPMI-8226 leukemia 108% | OVCAR-8 ovarian 95.5% | OVCAR-5 ovarian 94.7% | OVCAR-4 ovarian 96% | SK-OV-3 ovarian 137% | IGROV1 ovarian 99.6% | OVCAR-3 ovarian 101% | HS 578T breast 96.5% | NCI/ADR-RES ovarian 96.8%

O=S(=O)(NCCNc1cc(-c2cn(-c3ccccc3)nc2-c2cccc(O)c2)ccn1)c1ccc(Cl)cc1
active: CCRF-CEM leukemia 9.05% | MOLT-4 leukemia 8.1% | SR leukemia 2.36%
inactive: SK-MEL-2 melanoma 34.9% | EKVX NSCLC 52.1% | SN12C renal 39.4% | UO-31 renal 23% | TK-10 renal 50.5% | ACHN renal 28.5% | CAKI-1 renal 41% | A498 renal 34.9% | RPMI-8226 leukemia 12.8% | OVCAR-8 ovarian 31% | OVCAR-5 ovarian 63.4% | OVCAR-4 ovarian 38.2% | SK-OV-3 ovarian 53.5% | IGROV1 ovarian 44.4% | OVCAR-3 ovarian 43.2% | HS 578T breast 21.2% | NCI/ADR-RES ovarian 29.1%

C#CCn1c(C)cc(C)c(C#N)c1=O
inactive: SK-MEL-2 melanoma 108% | EKVX NSCLC 99.6% | SN12C renal 100% | UO-31 renal 85.6% | TK-10 renal 94.2% | ACHN renal 106% | CAKI-1 renal 95.2% | A498 renal 104% | CCRF-CEM leukemia 99.2% | MOLT-4 leukemia 111% | SR leukemia 101% | RPMI-8226 leukemia 103% | OVCAR-8 ovarian 103% | OVCAR-5 ovarian 99.9% | OVCAR-4 ovarian 105% | SK-OV-3 ovarian 118% | IGROV1 ovarian 103% | OVCAR-3 ovarian 112% | HS 578T breast 103% | NCI/ADR-RES ovarian 106%

COc1cnc2c(c1)C(=O)c1c-2n(CCCN2CCN(CCO)CC2)c(=O)c2cc([N+](=O)[O-])ccc12
inactive: SK-MEL-2 melanoma 108% | EKVX NSCLC 66% | SN12C renal 54% | UO-31 renal 36.6% | TK-10 renal 97.2% | ACHN renal 25.1% | CAKI-1 renal 37.8% | RPMI-8226 leukemia 44.6% | OVCAR-8 ovarian 52.5% | OVCAR-5 ovarian 132% | OVCAR-4 ovarian 79.4% | SK-OV-3 ovarian 54.8% | IGROV1 ovarian 74.2% | OVCAR-3 ovarian 84.4% | HS 578T breast 84.9% | NCI/ADR-RES ovarian 111%
active: A498 renal -5.96% | CCRF-CEM leukemia -5.14% | MOLT-4 leukemia 0.798% | SR leukemia -12.5%

Cc1ccc(S(=O)(=O)Nc2ccc(-c3cc(-c4cccc(F)c4)c(C#N)c(=O)[nH]3)cc2)cc1
inactive: SK-MEL-2 melanoma 112% | EKVX NSCLC 83.4% | SN12C renal 83.7% | UO-31 renal 68.6% | TK-10 renal 115% | ACHN renal 91.3% | CAKI-1 renal 60.2% | A498 renal 85.2% | CCRF-CEM leukemia 68.4% | MOLT-4 leukemia 76.9% | SR leukemia 54.9% | RPMI-8226 leukemia 19.4% | OVCAR-8 ovarian 80.1% | OVCAR-5 ovarian 99.9% | OVCAR-4 ovarian 67% | SK-OV-3 ovarian 99.7% | IGROV1 ovarian 73.1% | OVCAR-3 ovarian 82.6% | HS 578T breast 89.7% | NCI/ADR-RES ovarian 90.7%
